{"source": "PubChem BioAssay (EPA / NIEHS)", "note": "Results filed as inconclusive are left out. Active and inactive are the calls of the source. Rule for the calls: active = hit-call score of the fitted dose curve at least 0.9, where 1 is the maximum; inconclusive = response in the unintended direction; inactive = score below 0.9."}
{"test": "TOX21_p53_BLA_p5_viability: Viability Assessment in the Tox21 HCT-116 p53 Agonism Beta-lactamase Assay, Phase 5 (AID 2283600)", "source_text": "TOX21_p53_BLA_p5 is a cell-based, single-readout assay that uses HCT116, a human intestinal cell line, […] in a 1536-well plate.TOX21_p53_BLA_p5_viability is an assay readout measuring cellular ATP content and detected with CellTiter-Glo Luciferase-coupled ATP quantitation.TOX21_p53_BLA_p5_viability used a type of viability reporter where loss-of-signal activity can be used to understand changes in the cell viability. Furthermore, this assay endpoint can be referred to as a secondary readout, because this assay has produced multiple assay endpoints where this one serves a viability function. To generalize the intended target to other relatable targets, this assay endpoint is annotated to the cell cycle intended target family, where the subfamily is cytotoxicity.\nThawing Method: Place 14 mL of pre-warmed thaw medium into a 15 mL of conical tub. Remove the vial of cells to be thawed from liquid nitrogen and thaw rapidly by placing at 37C in a water bath with gentle agitation for 1-2 minutes. Decontaminate the vial by wiping with 70% ethanol before opening in a biological safety cabinet. Transfer the vial contents drop-wise into 14 mL of thaw medium in a sterile 15-mL conical tub. Centrifuge cells at 900 rpm for 4 minutes and resuspend in thaw medium. Transfer contents to the T75 tissue culture flask containing Thaw Medium and place flask in a humidified 37C/5% CO2 incubator. Switch to growth medium at first passage.Propagation Method: Aspirate medium, rinse once in DPBS, add 0.25% Trypsin/EDTA and swirl to coat the cell evenly. Add an equal volume of Growth Medium to inactivate Trypsin after 2-3 minutes incubation at 37C. Centrifuge cells at 900 rpm for 4 minutes and resuspend in growth medium. Cell should be passage or fed at least twice a week.Assay Protocol: Harvest cells from culture in growth medium and resuspend in assay medium. 2.2 Dispense 4000 cells/5 uL/well into 1536-well black/clear bottom plates using a Multidrop dispenser. After the cells were incubated at 37C for 5 hours, 23 nL of compounds dissolved in DMSO were transferred to the assay plate by a PinTool resulting in a 217-fold dilution. Incubate the plates for 16 hours at 37C, 5% CO2. Add 1 uL of 6X LiveBLAzer FRET B/G (CCF4-AM) Substrate Mixture to each well using a BioRAPTR dispenser and incubate the plates at room temperature for 2 hours. Measure fluorescence intensity at 460 and 530 nm emission and 405 nm excitation by an Envision detector. Data is expressed as the ratio of 460nm/530nm emissions. Add 4 uL of Cell-titer Glo to each well using BioRAPTR and incubate the plates at room temperature for […]. For cell viability readout that measures cytotoxicity, 4 ul/well of CellTiter-Glo reagent was added into the assay plates using a Flying Reagent Dispenser. After 30 min incubation at room temperature, the luminescence intensity in the plates was measured using a ViewLux plate reader."}
{"smiles": "COc1ccc(/C=C/C(=O)O)cc1", "outcome": "inactive"}
{"smiles": "N[C@@H](C(=O)N[C@@H]1C(=O)N2C(C(=O)O)=C(Cl)CC[C@H]12)c1ccccc1", "outcome": "inactive"}
{"smiles": "CC1CCCCN1CCCOC(=O)c1ccccc1", "note": "(stereo not given)", "outcome": "inactive"}
{"smiles": "CCCCOC(=O)C(=O)Nc1cccc(-c2nn[nH]n2)c1", "outcome": "inactive"}
{"smiles": "CC1(C)OC[C@@H](COC(=O)CCc2ccc(OC[C@@H](O)CNCCNC(=O)N3CCOCC3)cc2)O1", "outcome": "inactive"}
{"smiles": "CC(=O)Nc1ncc([N+](=O)[O-])s1", "outcome": "inactive"}
{"smiles": "C=CC(C)(O)CCCC(C)CCCC(C)CCCC(C)C", "note": "(stereo not given)", "outcome": "inactive"}
{"smiles": "Cn1nnnc1SCC1=C(C(=O)O)N2C(=O)[C@@H](NC(=O)[C@H](O)c3ccccc3)[C@H]2SC1", "outcome": "inactive"}
{"smiles": "O=C(O)c1cc2cc(Cc3cccnc3)ccc2o1", "outcome": "inactive"}
{"smiles": "COc1ccc(-c2nc3ccc(C4=NNC(=O)CC4C)cc3[nH]2)cc1", "note": "(stereo not given)", "outcome": "inactive"}
{"smiles": "O=C1NCCN1CCO", "outcome": "inactive"}
{"smiles": "COc1ccc(C=NNC(=O)c2ccncc2)c(C(=O)O)c1OC", "outcome": "inactive"}
{"smiles": "CCCCc1cc2ccccc2c(OCCN(C)C)n1", "outcome": "inactive"}
{"smiles": "CCN(CCO)CCCC(C)Nc1ccnc2cc(Cl)ccc12", "note": "(stereo not given)", "outcome": "inactive"}
{"smiles": "CC/C=C(\\C(=O)N[C@@H]1C(=O)N2C(C(=O)OCOC(=O)C(C)(C)C)=C(COC(N)=O)CS[C@H]12)c1csc(N)n1", "outcome": "inactive"}
{"smiles": "Cc1cccc(C)c1NC(=O)CN1CCCCCC1", "outcome": "inactive"}
{"smiles": "COC(=O)NCCC[Si](OC)(OC)OC", "outcome": "inactive"}
{"smiles": "N=C(N)c1ccccc1", "outcome": "inactive"}
{"smiles": "O=C(CN1CCNCC1)NC1CCCCC1", "outcome": "inactive"}
{"smiles": "CCC(=O)CC", "outcome": "inactive"}
{"smiles": "CC1CCCC(=O)C1=O", "note": "(stereo not given)", "outcome": "inactive"}
{"smiles": "O=C(CCNNC(=O)c1ccncc1)NCc1ccccc1", "outcome": "inactive"}
{"smiles": "CCCCCC[C@@H](O)C/C=C\\CCCCCCCC(=O)OC", "outcome": "inactive"}
{"smiles": "C1COCCO1", "outcome": "inactive"}
{"smiles": "Cn1c(N)nc2nc[nH]c2c1=O", "outcome": "inactive"}
{"smiles": "Nc1cc(C(=O)O)c(O)c(S(=O)(=O)O)c1", "outcome": "inactive"}
{"smiles": "c1ccc(SCCSc2ccccc2)cc1", "outcome": "inactive"}
{"smiles": "CCCCOC(=O)C(=O)OCCCC", "outcome": "inactive"}
{"smiles": "Nc1ccc(C(=O)O)c(O)c1", "outcome": "inactive"}
{"smiles": "CC(C)(C)NCCO", "outcome": "inactive"}
{"smiles": "CCC=C1OC(=O)c2ccccc21", "outcome": "inactive"}
{"smiles": "Cc1ccnc(NS(=O)(=O)c2ccc(N)cc2)n1", "outcome": "inactive"}
{"smiles": "C[C@@H](N)C(=O)O", "outcome": "inactive"}
{"smiles": "N=C(N)c1ccc(C=Cc2ccc(C(=N)N)cc2O)cc1", "outcome": "inactive"}
{"smiles": "CCN(CCCc1ccccc1)CCCc1ccccc1", "outcome": "inactive"}
{"smiles": "Oc1ccc(C(O)CNCCCCCCNCC(O)c2ccc(O)c(O)c2)cc1O", "note": "(stereo not given)", "outcome": "inactive"}
{"smiles": "CCCCNC(=O)NCCCC", "outcome": "inactive"}
{"smiles": "C=CCC=CC", "outcome": "inactive"}
{"smiles": "CN(C)CCCNCCCN", "outcome": "inactive"}
{"smiles": "CC(C)=CC(C)(C)C", "outcome": "inactive"}
